Reference: the supplement of paper PMC11732987, “Enantioselective OTUD7B fragment discovery through chemoproteomics screening and high-throughput optimisation” (Communications Chemistry, 2025)

Legend:
Test in all cases: log2 ratio of Biotin-Ahx-Ub-VS probe labelling (fragment/DMSO); higher = less target engagement (more negative = stronger competition), active = hit call of the paper (q ≤ 0.05, log2 ratio ≤ -1)
Conditions in all cases: compound concentration: 200 uM; treatment time: 3 h
[1] = target: USP16 (UniProt Q9Y5T5)
Sequence of USP16 (Q9Y5T5 whole entry, looked up, the tested form may be a part): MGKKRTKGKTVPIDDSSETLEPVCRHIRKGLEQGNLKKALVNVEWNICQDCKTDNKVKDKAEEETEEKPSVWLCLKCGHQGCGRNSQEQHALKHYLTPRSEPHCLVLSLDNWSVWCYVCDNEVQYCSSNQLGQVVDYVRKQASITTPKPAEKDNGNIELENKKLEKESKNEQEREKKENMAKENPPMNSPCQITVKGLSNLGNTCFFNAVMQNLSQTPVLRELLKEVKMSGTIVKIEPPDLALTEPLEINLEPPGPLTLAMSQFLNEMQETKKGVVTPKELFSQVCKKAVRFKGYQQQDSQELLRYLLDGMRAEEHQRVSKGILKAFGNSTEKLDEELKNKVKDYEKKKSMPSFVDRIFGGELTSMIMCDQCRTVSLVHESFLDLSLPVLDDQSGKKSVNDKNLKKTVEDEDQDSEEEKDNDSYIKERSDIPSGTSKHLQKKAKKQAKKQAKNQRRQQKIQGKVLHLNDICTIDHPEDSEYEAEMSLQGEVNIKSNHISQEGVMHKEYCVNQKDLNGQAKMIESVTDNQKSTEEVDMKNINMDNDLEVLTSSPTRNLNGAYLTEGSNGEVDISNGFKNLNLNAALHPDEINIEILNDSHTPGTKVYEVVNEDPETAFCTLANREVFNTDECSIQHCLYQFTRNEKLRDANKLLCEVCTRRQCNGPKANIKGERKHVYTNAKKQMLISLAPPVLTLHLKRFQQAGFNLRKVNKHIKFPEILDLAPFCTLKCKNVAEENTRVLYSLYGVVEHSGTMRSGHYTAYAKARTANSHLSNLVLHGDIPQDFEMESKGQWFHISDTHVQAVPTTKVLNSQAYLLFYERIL
Summary of the method: (§1)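 Labelled DUBs from HEK293T lysate were NeutrAvidin-enriched, digested with LysC and trypsin, and run by diaPASEF LC-MS/MS. Before that, each 495 µg sample in Tris/CHAPS/IGEPAL buffer with protease inhibitors was treated in triplicate with fragment at 200 µM or vehicle for 3 h, then with Biotin-Ahx-Ub-VS at 0.5 µM final for 1 h. Values are average log2 ratios of fragment over vehicle by unpaired t-test, based on global-median-normalised Spectronaut label-free quantities from proteins with ≥2 unique peptides.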

[2] = target: T1, USP19 (UniProt O94966)
T1 sequence (whole entry): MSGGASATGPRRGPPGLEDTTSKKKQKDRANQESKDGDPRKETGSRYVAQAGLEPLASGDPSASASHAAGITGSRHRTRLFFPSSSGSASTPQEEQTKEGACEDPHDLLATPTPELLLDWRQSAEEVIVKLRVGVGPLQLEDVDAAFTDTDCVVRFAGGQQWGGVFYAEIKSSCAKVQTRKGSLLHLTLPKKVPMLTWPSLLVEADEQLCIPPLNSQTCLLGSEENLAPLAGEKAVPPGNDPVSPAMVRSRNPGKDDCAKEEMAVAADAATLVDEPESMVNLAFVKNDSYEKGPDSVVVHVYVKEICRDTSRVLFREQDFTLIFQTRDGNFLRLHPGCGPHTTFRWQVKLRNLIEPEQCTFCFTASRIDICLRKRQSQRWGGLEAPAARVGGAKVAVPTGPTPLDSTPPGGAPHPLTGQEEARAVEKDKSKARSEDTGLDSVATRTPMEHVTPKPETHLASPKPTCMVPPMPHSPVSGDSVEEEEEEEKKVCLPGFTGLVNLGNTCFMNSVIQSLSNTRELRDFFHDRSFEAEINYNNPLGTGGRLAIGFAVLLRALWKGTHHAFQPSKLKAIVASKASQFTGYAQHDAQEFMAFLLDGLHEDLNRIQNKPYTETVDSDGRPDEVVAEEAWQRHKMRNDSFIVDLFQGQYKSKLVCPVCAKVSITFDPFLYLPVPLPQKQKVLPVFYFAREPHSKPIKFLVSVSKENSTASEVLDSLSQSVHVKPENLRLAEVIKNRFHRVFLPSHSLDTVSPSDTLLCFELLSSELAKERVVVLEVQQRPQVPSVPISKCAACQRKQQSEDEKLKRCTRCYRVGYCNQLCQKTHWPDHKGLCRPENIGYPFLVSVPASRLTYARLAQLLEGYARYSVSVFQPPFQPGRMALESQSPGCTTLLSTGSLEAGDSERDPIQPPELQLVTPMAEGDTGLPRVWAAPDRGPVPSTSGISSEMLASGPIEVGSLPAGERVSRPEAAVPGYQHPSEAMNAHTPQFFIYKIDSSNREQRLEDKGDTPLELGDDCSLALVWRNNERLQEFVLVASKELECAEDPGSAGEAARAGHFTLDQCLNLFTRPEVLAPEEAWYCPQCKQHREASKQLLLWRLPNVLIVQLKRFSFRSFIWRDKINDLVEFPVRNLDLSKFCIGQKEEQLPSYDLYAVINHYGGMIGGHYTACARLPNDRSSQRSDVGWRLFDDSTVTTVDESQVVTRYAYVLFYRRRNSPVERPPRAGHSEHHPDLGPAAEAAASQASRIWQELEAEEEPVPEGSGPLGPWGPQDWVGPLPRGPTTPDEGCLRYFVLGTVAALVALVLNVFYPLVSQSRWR
Summary of the method: as §1

[3] = target: USP24 (UniProt Q9UPU5)
Sequence of USP24 (Q9UPU5 whole entry): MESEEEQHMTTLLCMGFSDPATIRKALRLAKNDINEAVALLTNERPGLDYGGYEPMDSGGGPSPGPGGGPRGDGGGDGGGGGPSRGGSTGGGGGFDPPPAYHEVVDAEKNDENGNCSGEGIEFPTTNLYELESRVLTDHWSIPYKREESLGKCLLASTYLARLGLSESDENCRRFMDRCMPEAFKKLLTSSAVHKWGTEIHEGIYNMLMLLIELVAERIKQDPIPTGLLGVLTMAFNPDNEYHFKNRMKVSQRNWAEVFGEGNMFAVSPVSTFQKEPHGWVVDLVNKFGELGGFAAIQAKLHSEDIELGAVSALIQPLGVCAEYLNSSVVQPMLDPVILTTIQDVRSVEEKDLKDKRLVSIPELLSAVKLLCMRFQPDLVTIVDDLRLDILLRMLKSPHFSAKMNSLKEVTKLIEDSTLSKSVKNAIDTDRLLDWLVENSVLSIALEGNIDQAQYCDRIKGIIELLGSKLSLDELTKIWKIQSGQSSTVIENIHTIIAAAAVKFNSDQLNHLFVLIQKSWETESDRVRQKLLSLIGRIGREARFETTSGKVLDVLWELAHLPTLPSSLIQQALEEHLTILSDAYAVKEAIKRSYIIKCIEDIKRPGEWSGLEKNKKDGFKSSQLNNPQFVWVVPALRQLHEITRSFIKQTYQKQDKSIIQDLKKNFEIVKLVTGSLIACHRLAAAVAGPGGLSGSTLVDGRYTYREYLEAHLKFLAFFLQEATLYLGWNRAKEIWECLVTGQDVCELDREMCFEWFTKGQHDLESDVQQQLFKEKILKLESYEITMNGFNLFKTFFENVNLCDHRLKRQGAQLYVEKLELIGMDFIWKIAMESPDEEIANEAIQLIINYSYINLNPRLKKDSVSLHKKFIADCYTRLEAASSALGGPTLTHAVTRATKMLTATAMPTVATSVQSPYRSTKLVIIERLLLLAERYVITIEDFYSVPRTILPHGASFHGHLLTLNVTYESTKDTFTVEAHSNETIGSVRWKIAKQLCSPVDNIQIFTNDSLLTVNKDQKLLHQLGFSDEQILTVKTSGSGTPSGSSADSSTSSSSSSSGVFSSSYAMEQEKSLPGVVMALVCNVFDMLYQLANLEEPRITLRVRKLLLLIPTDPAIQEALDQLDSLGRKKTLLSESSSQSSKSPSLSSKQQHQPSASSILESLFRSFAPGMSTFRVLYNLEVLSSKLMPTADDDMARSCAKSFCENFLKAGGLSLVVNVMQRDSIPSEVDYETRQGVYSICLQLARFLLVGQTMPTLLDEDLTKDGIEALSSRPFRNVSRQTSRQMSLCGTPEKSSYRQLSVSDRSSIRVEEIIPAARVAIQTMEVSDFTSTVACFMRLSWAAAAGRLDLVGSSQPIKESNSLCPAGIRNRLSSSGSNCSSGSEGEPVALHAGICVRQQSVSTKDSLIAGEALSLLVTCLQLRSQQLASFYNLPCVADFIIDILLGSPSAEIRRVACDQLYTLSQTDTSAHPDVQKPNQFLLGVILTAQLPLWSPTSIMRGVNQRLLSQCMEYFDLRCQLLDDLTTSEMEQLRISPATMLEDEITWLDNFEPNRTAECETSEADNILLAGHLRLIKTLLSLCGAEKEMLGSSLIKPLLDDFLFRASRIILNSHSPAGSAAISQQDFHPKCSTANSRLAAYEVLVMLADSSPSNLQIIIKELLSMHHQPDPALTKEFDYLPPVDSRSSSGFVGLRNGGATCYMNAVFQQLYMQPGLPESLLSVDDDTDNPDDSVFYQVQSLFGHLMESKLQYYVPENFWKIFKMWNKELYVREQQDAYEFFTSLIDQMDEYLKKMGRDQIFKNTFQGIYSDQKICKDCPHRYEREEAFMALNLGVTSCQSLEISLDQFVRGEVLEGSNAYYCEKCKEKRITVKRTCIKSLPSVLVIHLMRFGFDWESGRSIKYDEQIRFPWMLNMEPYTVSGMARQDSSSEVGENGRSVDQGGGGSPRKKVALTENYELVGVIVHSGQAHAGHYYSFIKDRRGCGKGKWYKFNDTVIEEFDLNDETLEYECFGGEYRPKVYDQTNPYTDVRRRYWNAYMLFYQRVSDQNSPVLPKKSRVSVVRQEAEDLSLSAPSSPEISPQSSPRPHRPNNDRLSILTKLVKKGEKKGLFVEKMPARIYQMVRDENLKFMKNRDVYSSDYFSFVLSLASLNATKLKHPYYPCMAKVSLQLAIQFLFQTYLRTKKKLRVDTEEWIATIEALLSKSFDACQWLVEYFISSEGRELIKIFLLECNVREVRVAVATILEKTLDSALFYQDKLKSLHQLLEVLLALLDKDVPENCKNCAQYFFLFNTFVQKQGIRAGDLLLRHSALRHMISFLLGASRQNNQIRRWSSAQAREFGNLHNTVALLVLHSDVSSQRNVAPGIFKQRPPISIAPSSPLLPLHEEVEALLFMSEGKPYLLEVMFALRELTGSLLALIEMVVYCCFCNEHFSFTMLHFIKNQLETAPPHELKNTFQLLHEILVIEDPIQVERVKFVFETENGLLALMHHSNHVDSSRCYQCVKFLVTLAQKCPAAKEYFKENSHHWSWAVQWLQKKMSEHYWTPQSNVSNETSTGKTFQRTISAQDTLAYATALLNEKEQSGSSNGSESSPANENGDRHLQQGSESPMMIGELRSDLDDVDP
Summary of the method: as §1

[4] = target: T2, USP25 (UniProt Q9UHP3)
T2 sequence (whole entry): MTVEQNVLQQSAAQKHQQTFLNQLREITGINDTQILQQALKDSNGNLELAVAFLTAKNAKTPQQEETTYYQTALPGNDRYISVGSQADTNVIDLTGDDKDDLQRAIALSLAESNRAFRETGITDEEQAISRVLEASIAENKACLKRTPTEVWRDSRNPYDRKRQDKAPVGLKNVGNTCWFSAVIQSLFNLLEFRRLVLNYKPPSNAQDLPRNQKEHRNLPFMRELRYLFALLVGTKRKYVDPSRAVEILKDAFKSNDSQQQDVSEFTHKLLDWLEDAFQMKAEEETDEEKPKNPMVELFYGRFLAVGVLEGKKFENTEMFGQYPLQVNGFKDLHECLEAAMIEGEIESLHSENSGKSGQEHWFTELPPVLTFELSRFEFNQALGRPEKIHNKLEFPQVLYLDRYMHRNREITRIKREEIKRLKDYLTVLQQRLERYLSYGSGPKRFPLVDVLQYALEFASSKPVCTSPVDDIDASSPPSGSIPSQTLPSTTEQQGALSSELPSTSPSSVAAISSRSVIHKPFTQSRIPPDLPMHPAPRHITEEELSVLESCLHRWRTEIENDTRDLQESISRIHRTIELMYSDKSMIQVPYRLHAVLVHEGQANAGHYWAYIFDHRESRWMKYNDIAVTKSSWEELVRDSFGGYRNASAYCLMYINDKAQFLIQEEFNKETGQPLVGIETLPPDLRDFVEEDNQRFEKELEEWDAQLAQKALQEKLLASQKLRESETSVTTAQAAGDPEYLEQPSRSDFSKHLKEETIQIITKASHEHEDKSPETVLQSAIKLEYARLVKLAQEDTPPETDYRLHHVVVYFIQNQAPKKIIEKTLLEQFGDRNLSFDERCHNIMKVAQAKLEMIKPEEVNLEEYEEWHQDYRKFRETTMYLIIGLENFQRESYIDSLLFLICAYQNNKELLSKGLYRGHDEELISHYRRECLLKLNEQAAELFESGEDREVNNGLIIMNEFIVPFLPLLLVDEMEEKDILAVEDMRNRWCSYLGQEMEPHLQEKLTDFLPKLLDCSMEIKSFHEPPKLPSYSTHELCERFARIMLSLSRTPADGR
Summary of the method: as §1

[5] = target: T3, USP28 (UniProt Q96RU2)
T3 sequence (whole entry): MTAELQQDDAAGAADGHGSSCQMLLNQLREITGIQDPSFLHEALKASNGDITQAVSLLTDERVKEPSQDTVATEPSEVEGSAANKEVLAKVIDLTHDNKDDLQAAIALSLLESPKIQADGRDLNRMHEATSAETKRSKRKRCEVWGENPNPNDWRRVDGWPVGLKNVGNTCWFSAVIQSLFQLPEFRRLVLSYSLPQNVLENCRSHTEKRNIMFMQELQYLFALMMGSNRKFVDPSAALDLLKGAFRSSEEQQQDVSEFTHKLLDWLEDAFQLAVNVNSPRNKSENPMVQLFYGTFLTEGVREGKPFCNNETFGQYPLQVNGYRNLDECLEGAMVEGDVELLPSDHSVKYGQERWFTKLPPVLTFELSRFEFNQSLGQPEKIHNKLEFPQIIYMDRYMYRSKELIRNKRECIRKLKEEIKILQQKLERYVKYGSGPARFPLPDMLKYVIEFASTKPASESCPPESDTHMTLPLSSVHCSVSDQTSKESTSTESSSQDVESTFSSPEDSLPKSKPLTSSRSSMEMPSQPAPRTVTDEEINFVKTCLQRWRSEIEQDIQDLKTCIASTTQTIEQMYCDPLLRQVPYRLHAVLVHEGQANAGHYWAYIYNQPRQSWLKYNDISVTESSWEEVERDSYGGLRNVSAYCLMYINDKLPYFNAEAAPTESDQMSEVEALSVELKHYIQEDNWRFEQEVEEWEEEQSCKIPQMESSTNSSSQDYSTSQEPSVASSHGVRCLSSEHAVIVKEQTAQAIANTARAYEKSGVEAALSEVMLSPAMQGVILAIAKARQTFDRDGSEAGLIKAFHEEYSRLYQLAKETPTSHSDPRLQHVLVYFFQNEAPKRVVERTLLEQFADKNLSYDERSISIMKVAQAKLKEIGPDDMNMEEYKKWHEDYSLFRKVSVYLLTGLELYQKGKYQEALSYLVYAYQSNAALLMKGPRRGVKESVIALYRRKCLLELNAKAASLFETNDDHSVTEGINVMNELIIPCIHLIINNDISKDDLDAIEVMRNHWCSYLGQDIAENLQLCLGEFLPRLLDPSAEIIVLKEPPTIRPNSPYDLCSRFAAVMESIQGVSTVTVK
Summary of the method: as §1

Measured: log2 ratio of Biotin-Ahx-Ub-VS probe labelling

Cc1cccn2cc(CCNC(=O)CCl)nc12.Cl
inactive: [1] -0.607 | [2] -0.279 | [3] -0.29 | [4] -0.0777 | [5] -0.334
